# Most compounds without a hit are left out; they make up all but 8.3% or so of the library.
# LASV entry inh: qHTS for Inhibitors of binding or entry into cells for Lassa Virus. Lassa virus pseudotype entry inhibition, cell reporter. Potency, µM (top dose mostly 37.9 µM), without a hit: at the highest dose activity change, negative = inhibition, usual class: inhibitors. actives 1.2% (n = 300,000); calls by dose curve; tested in HEK293 cells; further: potency means the concentration at half of the fitted maximal effect; nearly all actives have a fitted effect of over 50% in size
# HCV inh: qHTS Assay for Inhibitors of Hepatitis C Virus (HCV) | Huh7.5.1 HCVcc-Cre infection, luciferase reporter, 44 h | Potency, µM (series often up to 41.8 µM), for the others: at the highest dose activity change, negative = inhibition, usual class: inhibitors | actives 3.4% (n = 340,000); further: potency means the concentration at half of the fitted maximal effect
#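 Compounds are dispensed onto cells plated 4 h earlier at 1,000 per well, with HCVcc-Cre virus (about 0.5 moi) added next. Following 44 h of culture, luminescent signal is measured for 15 sec after 15 min with substrate at room temperature.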
# FMDV antiviral: High Throughput Screening for Foot and Mouth Disease Virus Antivirals; FMDV antiviral cell-based qHTS; Potency, µM (series often up to 57.9 µM), without a hit: top-dose activity change, negative = inhibition, actives largely listed as inhibitors; actives 1.2% (n = 410,000); calls by dose curve; tested in HEK293T cells; further: read-out not given here; potency means the concentration at half of the fitted maximal effect; nearly all actives have a fitted effect of over 45% in size
# Marburg entry inh: qHTS for inhibitors of binding or entry into cells for Marburg Virus | Marburg virus pseudotyped entry inhibition, cell reporter | Potency, µM (titrated, usually from 37.8 µM), inactives show top-dose activity change, negative = inhibition, most hits filed as inhibitors | actives 1.8% (n = 300,000); calls by dose curve; tested in HEK293 cells; further: potency means the concentration at half of the fitted maximal effect
# FBPA Giardia inh: qHTS Assay for Inhibitors of Fructose-1,6-bisphosphate Aldolase from Giardia Lamblia | A8B2U2 | purified Giardia FBPA | Potency, µM (top dose mostly 59.6 µM), inactives show at the top dose activity, negative = inhibition, usual class: inhibitors | actives 0.71% (n = 290,000) | AID 2451, 2010; further: potency means the concentration at half of the fitted maximal effect; nearly all actives have a fitted effect of over 55% in size
# Target sequence (A8B2U2 whole entry, looked up): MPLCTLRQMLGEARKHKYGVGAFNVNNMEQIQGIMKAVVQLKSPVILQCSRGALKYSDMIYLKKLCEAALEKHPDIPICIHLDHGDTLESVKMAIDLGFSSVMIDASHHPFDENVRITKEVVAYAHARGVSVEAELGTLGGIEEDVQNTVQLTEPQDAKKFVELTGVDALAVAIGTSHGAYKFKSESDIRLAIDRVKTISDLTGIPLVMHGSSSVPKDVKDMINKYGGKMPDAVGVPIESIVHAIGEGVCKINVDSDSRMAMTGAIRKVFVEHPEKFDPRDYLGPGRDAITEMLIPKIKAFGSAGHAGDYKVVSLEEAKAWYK
#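 Giardia FBPA (40 nM reagent) was preincubated 10 min at RT with compound (up to 57.5 uM final), then substrate plus GAPDH/TPI/NAD/arsenate coupling system with diaphorase/resazurin was added; resorufin fluorescence (525/598 nm) was read after 20 min.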
# HCMV inh: qHTS Assay for inhibitors of the human cytomegalovirus (HCMV) | HFF cells, HCMV-luciferase reporter, 72 h; active compounds read low | activity change, negative = inhibition, % at 57.5 µM | actives 4.5% (n = 410,000) | AID 1259415, 2018; in the data active means activity change below about -60%; inconclusive means no clear call, values can overlap the other calls; inactive means above about -39%
#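 Two-dose cell screen: HFF monolayers treated with compounds and infected with luciferase-expressing HCMV at 1 PFU/cell, 72 h at 37C, then lysed for luciferase measurement.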
# An asterisk follows results filed as active; u = inconclusive; x = no result shown; ! = a repeat was not active; [ ] = remark or other dose. Unless noted, the call rests on the fitted dose curve; in most records, active means well fitted curve in the direction sought with a large enough effect; inconclusive means small, poorly fitted or top-dose-only effect, or another doubt; inactive means no such curve, though single readings can be large; an effect the other way counts as inactive or inconclusive. On the % scale 0 is the no-effect control and ±100 the full control effect.
SMILES,LASV entry inh,HCV inh,FMDV antiviral,Marburg entry inh,FBPA Giardia inh,HCMV inh
Cc1cc(Oc2ccc(C(C)(C)C)cc2)nc(N2CCOCC2)n1,5.01µM*,18.8%,u,-22.5%,2.4%,3.4
Cc1ccc(NC(=O)c2cc(CC(C)C)nc3ccccc23)cc1,-18.9%[46.1 µM],u,-5.5%,u,10.4%,-69.8*
C=CCOC(=O)N[C@H](c1ccccc1)C(C(C)=O)C(C)=O,x,x,x,u,0.3%,x
CC(=O)N1CCN(c2ccc(NC(=O)COc3ccc(Cl)cc3Cl)cc2)CC1,-17.7%,u,u,12.6%,2.8%,-64.3*
CCN1CCN(CCCNC(=O)CCC(=O)N2CCOc3ccccc32)CC1,x,12.9%,-17.5%,x,-1.8%,-30.9
Cc1nc(SCC(=O)NCC2CCCO2)c2c3c(sc2n1)CCCC3 (centres undefined),-2.8%,-28.5%,-1.8%,-18.6%[46.1 µM],u,17.9
Cc1nc2ccc(NC(=O)c3ccc(S(=O)(=O)N(C)c4ccccc4)cc3)cc2s1,u,u,22.4µM*,u,-1.5%,-82.1*
Cc1onc(-c2c(F)cccc2Cl)c1C(=O)NC1CCCCCC1,u,-5.4%,4.2%,u,1.0%,-3.7
COCCNc1nc(NCc2cccc(OC)c2OC)c2sccc2n1,x,x,u,x,x,-31.4
Cc1sc2ncnc(N3CCC(C(=O)Nc4nc(-c5cccs5)cs4)CC3)c2c1C,3.7%,u,-18.0%,2.24µM*,x,15.6
CCOc1ccc(-n2cc(-c3ccccc3)c3c(N4CCOCC4)ncnc32)cc1,u,11.2µM*,u,u,2.3%,47.1
COc1cccc(NC(=O)c2cc(-c3ccncc3)nc3c(C)cc(C)cc23)c1,u,10µM*,-23.8%,u,-4.6%,-30.7
COc1ccc(C(C)=O)cc1CSc1nnc(Nc2ccc(C)cc2C)s1,u,u,0.0%,u,-1.3%,-30.4
COc1cccc(C(C)(O)c2nc(-c3cnc4ccccc4c3)cs2)c1 (centres undefined),x,x,u,x,x,-62.5*
Cc1cccc(Cn2c(CNS(=O)(=O)c3ccc4c(c3)CCCC4)nc3cccnc32)c1,17.9%[46.1 µM],x,65.4%,x,x,-35.8
Cc1nnn(-c2nonc2N)c1C(=O)N/N=C/c1ccccc1O,-6.4%,5.4%,-7.3%,u,-11.1%,-13.9
CCc1nc2ccc(C(=O)N3CCN(c4ccc([N+](=O)[O-])cc4)CC3)cc2nc1CC,x,12.6µM*,u,x,x,u
CN(C)CCNC(=O)c1cccc(-c2cnc3c(NC=O)cc(-c4ccc(C(=O)N5CCOCC5)cc4)cn23)c1,x,x,-14.1%,x,x,-64.4*
Cc1cccnc1C(NC(=O)C1CCN(Cc2ccccc2)CC1)c1ccc(F)cc1 (centres undefined),x,x,-10.4%,x,x,-61.7*
COc1cccc(CNCCc2c[nH]c3ccccc23)c1OCc1ccccc1,u,10µM*,-26.1%,u,0.2%,u
C/C(=N\Nc1ncnc2sc(C)c(C)c12)c1ccccn1,u,u,16.8%,3.16µM*,u,-101.5*
CN1CCc2nc(SCC(=O)OC(C)(C)C)c(C#N)cc2C1,2.2%,3.98µM*,25.3%,u,u,135.7
O=C(NCc1cccc(Cl)c1)c1ccc2c(Cl)c3c(nc2c1)CCCC3,2.1%[46.1 µM],x,5.6%,1.6%[46.1 µM],x,-78.2*
CC[C@H](NC(C)C)[C@H](O)c1ccc(O)c(O)c1,x,x,x,-22.7%,3.54µM*,x
O=C(CCl)Nc1ccccc1C(=O)c1ccccc1,x,u,u,x,1.7%,-38.7
SMILES,LASV entry inh,HCV inh,FMDV antiviral,Marburg entry inh,FBPA Giardia inh,HCMV inh
NC1=C(Cl)C(=O)c2ccc(S(N)(=O)=O)cc2C1=O,u,0.562µM*,2.51µM*,2µM*,x,-100.5*
O=C(NC1CCSc2ccccc21)c1cccc(OC(F)F)c1 (centres undefined),3.4%,-18.1%,21.9%,-1.3%,-13.8%,u
Cc1ccc(/C=C2\CCC3=C2OC(N)=C(C#N)C3c2ccc(C)cc2)cc1 (centres undefined),-20.6%,u,u,13.6%,-12.7%,x
Cc1ccc(C)c(Cn2c(O)c(N=NC(=S)Nc3ccccc3F)c3ccccc32)c1,u,3.16µM*,-0.3%,u,7.4%,4.1
CCn1c(C(=O)NCc2cccc(Br)c2)cc2oc3ccccc3c21,x,x,-5.7%,u,x,-81.7*
CCCOc1ccc(F)cc1-c1cc(C(=O)Nc2cc(OC)ccc2OC)[nH]n1,x,x,-12.2%,x,x,-80.5*
CCC[C@H]1[C@@H](NC(=O)NCCCC(=O)OCC)CC[C@@]23CCCN2C(=O)CCC[C@@H]13,x,x,x,x,x,3.7
Cc1ccccc1NC(=O)CSc1nc(N)c2c3c(sc2n1)CSC(C)(C)C3,u,u,u,-43.3%,1.1%,u
Cc1ccc(CNc2ccc(O)cc2)cc1,u,-20.4%,19.7%,u,3.54µM*,-5.9
COc1cccc(-c2c(NC(=O)c3ccco3)oc3ccc(Cl)cc3c2=O)c1,12.6%[46.1 µM],7.1%,-15.5%,1.2%[46.1 µM],-6.4%,-28.9
CCOC(=O)c1c(NC(C)=O)sc2c1CCCNC2=O,-4.1%,-16.5%,0.0%,u,1.6%,30.1
COc1ccc(NC(=O)c2ccc(S(=O)(=O)N(C)c3ccccc3)cc2)cn1,x,u,17.8µM*,x,-3.4%,-61.6*
Nc1ccc(C(=O)n2c3ccccc3c3ccccc32)cc1,u,u,u,3.98µM*,3.4%,-79.1*
O=C(Nc1ccc(F)cc1)N[C@H]1CC[C@@]23CCCN2C(=O)CCC[C@H]3C1Cc1ccccc1 (some centres undefined),x,x,x,x,x,7.7
COc1ccc2[nH]c(C(=O)c3ccccc3)cc2c1,x,x,49.9%,x,1.0%,x
CCOc1ccc(CNC(=O)c2ccc3c(c2)N(Cc2ccccc2)CCS3)cc1,x,x,12.7%,u,x,-28.4
Cc1cc(C)n(CC(O)Cn2c3ccccc3c3ccccc32)n1 (centres undefined),0.5%,u,33.8%,-18.9%,-21.0%,-3.0
CCSc1ccc([C@@H]2[C@@H]3C(=O)N(CC)C(=O)[C@@H]3[C@]3(C(=O)OC)CCCCN23)cc1,x,0.708µM*,-25.2%,x,x,-26.5
Cc1oc2cc(O)cc(C)c2c(=O)c1-c1cnn(-c2ccccc2)c1,u,8.91µM*,0.0%,u,-1.4%,u
Cc1ccc(S(=O)(=O)Nc2ccccc2C(=O)Nc2nc(-c3ccc(F)cc3)cs2)cc1,3.26µM*,6.31µM*,0.0%,2.82µM*,1.2%,-103.1*

# Screening results as filed in PubChem BioAssay.
